Screens from PubChem.
A selection: hits, their analogues and other compounds. The true share with any hit is near 0.95%.
FBPA Giardia inh – inhibitors of Giardia lamblia fructose-1,6-bisphosphate aldolase; purified Giardia FBPA; Potency, µM (series often up to 59.6 µM), hits mostly inhibitors; 290,000 compounds, 0.71% hits; AID 2451; also: nearly all actives have a fitted effect of over 55% in size
Target sequence (A8B2U2 whole entry, looked up): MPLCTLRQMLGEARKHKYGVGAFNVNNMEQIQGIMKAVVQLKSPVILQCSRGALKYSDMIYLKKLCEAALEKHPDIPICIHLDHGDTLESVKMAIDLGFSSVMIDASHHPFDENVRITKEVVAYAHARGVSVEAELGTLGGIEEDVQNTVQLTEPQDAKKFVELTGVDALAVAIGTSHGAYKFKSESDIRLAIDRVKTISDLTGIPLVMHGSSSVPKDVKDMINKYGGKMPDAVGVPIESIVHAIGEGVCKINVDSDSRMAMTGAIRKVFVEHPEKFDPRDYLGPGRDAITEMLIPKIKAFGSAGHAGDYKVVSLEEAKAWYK
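40 nM FBPA preincubated 10 min at RT with compound (up to 57.5 uM final), then substrate plus GAPDH/TPI/NAD/arsenate coupling and diaphorase/resazurin added. Fluorescence read after 20 min at RT, 525/598 nm.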
LmPK inhibitor – blocks Leishmania mexicana pyruvate kinase activity | 290,000 compounds, 0.37% hits | purified LmPK, Kinase-Glo ATP luminescence, 1 h | Potency, µM (doses to about 57.5 µM), usual class: inhibitors
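qHTS format; LmPK 0.1 nM; substrates PEP 0.5 mM and ADP 0.1 mM. One-hour room-temperature incubation, then coupled luciferase luminescence; 0.5 nM enzyme wells mark activation.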
TbPYK inhibitor – inhibitors of Trypanosoma brucei pyruvate kinase; Q57TT1; TbPYK enzyme, Kinase-Glo Plus ATP luminescence, 45 min; Potency, µM (doses to about 76.8 µM), usual class: inhibitors; 410,000 compounds, 0.12% hits; AID 624173; also: nearly all actives have a fitted effect of over 50% in size
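Quantitative HTS: titrated library compounds versus trypanosomal pyruvate kinase in TEA buffer (pH 7.2) containing KCl, MgCl2, BSA and Tween-20. Reactions were initiated with ADP, 130 uM final. Kinase-Glo Plus luminescence was read after 45 min at RT.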
RE007 growth inh – less growth of the S. pombe RE007 Vpr strain; Potency, µM (titrated, usually from 92.2 µM), hits mostly inhibitors; S. pombe RE007 Vpr strain, BacTiter-Glo ATP luminescence, 24 h; 360,000 compounds, 0.21% hits; active = well fitted falling curve with a large enough effect; inconclusive = small, poorly fitted or top-dose-only effect; inactive = no such curve, though single readings can be large or run the other way; also: nearly all actives have a fitted effect of over 50% in size
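Fission yeast strain RE007, carrying one chromosomally integrated HIV-1 vpr copy, was seeded at OD 0.01 in PMG+AL medium with 23 nL pinned compound. After 24 h at 30 °C and 99% humidity, viability was read by BacTiter-Glo luminescence.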
A number is an active result; – = inactive; ? = inconclusive; · = not tested or not shown; [ ] = another dose, or the depositor's remark. Unless noted, calls follow the shape of the dose curve; as a rule, active = well fitted curve in the direction sought with a large enough effect; inconclusive = small, poorly fitted or top-dose-only effect, or another doubt; inactive = no such curve, though single readings can be large; an effect the other way counts as inactive or inconclusive.

SMILES	FBPA Giardia inh	LmPK inhibitor	TbPYK inhibitor	RE007 growth inh
O=C(O)c1ccc(N/N=C/c2ccc3c(c2)OCO3)cc1	–	10µM	?	?
CC12CC3(C)CC(C)(C1)CC(NC(=O)N1CCCC1)(C2)C3	–	–	–	3.5µM
Nc1ccc(C(=O)O)c(O)c1 (tested in a mixture with another compound)	–	·	·	·
CC1(C)OC(=O)C(=Cc2ccc(-c3ccc(S(N)(=O)=O)cc3)o2)C(=O)O1	–	–	22.4µM	–
CC1(OC(=O)c2cnc3ccccc3n2)C(=O)C=C2C=C(c3ccsc3)OC=C2C1=O (stereo not given)	–	·	·	·
CCc1cccc(NC(=O)CSC2=NS(=O)(=O)c3ccccc32)c1	–	15.8µM	?	–
COc1cc2c(C#N)c(N3CCOCC3)nc(N)c2c(N)n1	?	–	–	–
N#CCNC1CC(=O)N(c2ccc(F)cc2)C1=O (stereo not given)	–	–	–	25.1µM
CCN(CC)c1ccc(-c2n[nH]c(=S)n2-c2ccccc2C)cc1	–	–	?	–
Cc1ccc(S(=O)(=O)/N=C2\C=C(Nc3cccc(C(=O)O)c3)C(=O)c3ccccc32)cc1	0.25µM	–	–	–
Cc1[nH]n(-c2ccccc2)c(=O)c1C(C[N+](=O)[O-])c1ccccc1Cl (stereo not given)	–	–	–	31.6µM
Cc1nnc(N/N=C/c2ccccc2O)n1N	7.1µM	–	–	–
O=C(O)c1ccc(-c2nnc(-c3ccccc3)o2)cc1	–	13µM	–	–
CO[C@H]1C[C@@H]2CC[C@@H](C)[C@@](O)(O2)C(=O)C(=O)N2CCCC[C@@H]2C(=O)O[C@H]([C@H](C)C[C@@H]2CC[C@H](OCCO)[C@H](OC)C2)CC(=O)[C@H](C)C=C(C)[C@@H](O)[C@@H](OC)C(=O)[C@H](C)C[C@H](C)C=CC=CC=C1C	·	·	–	·
CN[C@@H]1CCc2[nH]c3ccc(C(N)=O)cc3c2C1	·	·	–	·
Fc1ccccc1C1CC(c2ccco2)=Nc2ccccc2S1 (stereo not given)	?	–	–	25.1µM
CN(C)c1ccc(/C=N/NC(=O)c2ccnn2C)cc1	–	8.91µM	?	–
COCCOCCn1c(/C=C/c2ccccc2)nc2ccccc21	?	14µM	–	?
Cc1ccc(N2C(=O)CC(Sc3ccccc3C(=O)O)C2=O)cc1 (stereo not given)	–	–	–	10µM
C#CCC(Cc1cnc2nc(N)nc(N)c2n1)c1ccc(C(=O)N[C@@H](CCC(=O)O)C(=O)O)cc1 (stereo not given in full)	·	·	–	·
CC1=C(C)C(=O)C(N2CCOCC2)=CC1=O	1.4µM	–	–	–
CC(C)(C=O)C1=CC(=O)c2ccccc2C1=O	?	13µM	?	8.9µM
COc1ccc(CSc2nc3ccccc3[nH]2)cc1	–	16µM	–	32µM
CCC(=O)N1CCc2cc(S(=O)(=O)NC(Cc3ccccc3)C(=O)NCc3ccc(F)cc3)ccc21 (stereo not given)	·	·	–	·
CC1CCN(CCCn2c(=S)[nH]c3c(sc4ccc([N+](=O)[O-])cc43)c2=O)CC1	–	–	–	–
SMILES	FBPA Giardia inh	LmPK inhibitor	TbPYK inhibitor	RE007 growth inh
O=C(Nc1ccc2c(c1)OCCO2)c1ccco1	–	25µM	–	–
CCC(=O)N1CCc2cc(Br)cc(S(=O)(=O)CCC(=O)N(CC)Cc3ccccc3)c21	·	·	–	·
Cc1cc2c(cc1NS(=O)(=O)c1ccc(F)cc1)n(C)c(=O)c(=O)n2C	·	·	–	·
CCCCOc1ccc(C(=O)N2CCCCC2CCN2CCOCC2)cc1 (stereo not given)	·	·	–	·
C=CCNC(=S)NC(=O)c1csc([N+](=O)[O-])c1	?	–	–	–
Cc1ccc(C)c(NC(=O)CSc2nnc(NC(=O)Nc3ccccc3)s2)c1	·	·	–	·
N#Cc1nc(NCC2CC2)nc(Nc2ccccc2)n1	–	·	·	·
NC(=O)c1ccccc1N/C=C/C(=O)c1ccc(F)cc1	–	8.91µM	–	·
O=C(/C=C/Nc1ccc(F)cc1)c1ccco1	–	13µM	–	?
COc1ccc(NC(=O)C(Cl)=C(Cl)Cl)cn1	–	–	–	–
CN(C)c1ccc(/C=C(\C#N)c2ccccn2)cc1	–	10µM	?	?
COc1cc(/C=C2\SC(=O)N(c3ccccc3Cl)C2=O)cc([N+](=O)[O-])c1O	–	–	–	35µM
C[C@H](NC(=O)c1ccco1)C(=O)Nc1nc(-c2ccccn2)cs1	·	·	–	–
CC(C)(C)c1cc(Cl)ccc1OCCOCCN1CCCC1	?	–	–	–
C[C@@](N)(Cc1ccc(O)c(O)c1)C(=O)O	22µM	·	·	·
C[C@]12CC[C@@H]3c4ccc(OC(=O)N(CCCl)CCCl)cc4CC[C@H]3[C@@H]1CC[C@@H]2OP(=O)(O)O	·	·	–	·
Nc1ccc(O)c(C(=O)O)c1	3.5µM	·	–	·
Cc1ccc2c(c1)c1c(c(=O)n(-c3ccccc3C)c(=O)n1Cc1ccccc1F)n2C	·	·	–	·
Cc1ccc(-n2c(-c3ccccc3)n[nH]c2=S)c(C)c1	–	–	11µM	–
COc1cc(NS(=O)(=O)c2ccc([N+](=O)[O-])cc2)c2ncccc2c1	17.7µM	·	·	·
O=c1cnc2cnc(Nc3ccccc3)nc2n1CCc1ccccc1	–	·	·	·
CC1(NC(=O)N2CCCCC2)CCS(=O)(=O)C1 (stereo not given)	–	–	–	–
CCOC(=O)c1[nH]cnc1C(=O)NC(C)C	–	–	–	–
COc1cc(/C=C2\SC(=O)N(CC(=O)Nc3cccc(C)c3)C2=O)cc([N+](=O)[O-])c1O	–	–	–	–
CC(C)Oc1ccc(CNC(=O)CCCN2C(=O)c3cccnc3Oc3ccc(Cl)cc32)cc1	·	·	–[15.4 µM]	·
SMILES	FBPA Giardia inh	LmPK inhibitor	TbPYK inhibitor	RE007 growth inh
CCOC(=O)C1CCN(c2nc(N)c3c(N)nc(SCC(=O)O)cc3c2C#N)CC1	7.1µM	–	–	–
O=C(Nc1ccc(NC(=O)c2ccc3c(c2)OCCO3)cc1)c1ccccc1	–	–	–	–
COc1ccc(C(C[N+](=O)[O-])c2c(C)[nH]n(-c3ccccc3)c2=O)cc1 (stereo not given)	?	–	–	11.2µM
CCCCCSc1nncc(=O)[nH]1	–	–	–	–
N/C(=N\OC(=O)c1cccc([N+](=O)[O-])c1)c1ccccn1	–	–	–	–
O=C(C(=O)c1cc(Br)ccc1O)c1cc(Br)ccc1O	·	·	–	–
CCOC(=O)C1CCN(C/C=C/c2ccccc2)CC1	?	–	–	–
COc1ccc(CCNC(=O)CCc2c(C)c3cc4c(C)c(C)oc4cc3oc2=O)cc1OC	·	·	–	·
O=C1C2C3C=CC(C3)C2C(=O)N1CNc1ccc(O)cc1 (stereo not given)	3.2µM	–	·	·
O=c1c2c3c(sc2nc2n1CCCC2)CCCC3	–	–	–	28µM
N#C/C(=C\c1cc(Br)c(O)c(Br)c1)c1nc2ccccc2c(=O)[nH]1	·	·	–	·
